One assay has as its target Albumin (Bos taurus) (UniProt P02769). Nature of the assay: compounds binding labelled BSA control protein – biochemical, small-molecule microarray, Alexa647 label, 635/667 nm fluorescence, artefact control for SMM control protein annotation, profiling panel (AID 1118).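 Note: score merges 667 nm emission intensity and signal-to-noise per printed compound spot.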 Conditions: BSA-A647 binding, fluorescence 635 nm, higher = more signal.
Assay [1] in a line: probe aXIP binding to arrayed compounds – biochemical, NeuroSMM set, 635/667 nm fluorescence, primary screen (AID 1119).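 Note: probe is the protein aXip251-270 applied at 1 µg/mL to compound-printed slides; binding of probe to printed compounds measured as 667 nm fluorescence plus signal to noise.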 Particulars: small-molecule microarray, higher = more signal, called active from +8 up or from −8 down.
Assay [2] is described as follows: probe aNOTCH3 binding on compound microarray – biochemical, small-molecule microarray, 635/667 nm fluorescence, primary screen (AID 1120).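 Note: probe is a biotin-tagged antibody raised against NOTCH3 rather than NOTCH3 protein; score merges spot fluorescence near 667 nm with spot signal to noise.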 Particulars: higher = more signal.
Assay [3] can be described thus: probe aNOTCH2 binding on compound microarray – biochemical, small-molecule microarray, 635/667 nm fluorescence, primary screen (AID 1121).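 Note: score merges feature fluorescence read at 667 nm with its signal to noise.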 Particulars: higher = more signal.
The target in assay [4] is Carbonic anhydrase 2 (Homo sapiens) (UniProt P00918). Nature of the assay: compounds binding carbonic anhydrase 2 – biochemical, small-molecule microarray, Alexa647-labelled CAII, profiling panel (AID 1122). Conditions: CAII-A647 binding fluorescence, higher = more signal.
Assay [5] can be described thus: COS7 lysate on small-molecule microarray, probe aHis, 635 nm (AID 1123).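 Note: z-score combines 667nm fluorescence intensity with signal-to-noise per printed compound spot.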 Particulars: COS7 cell lysate, fluorescence, higher = more signal.
Assay [6] is described as follows: probe aLAP1 signal on lysate-treated microarray – cell lysate, small-molecule microarray, COS7 lysate, primary screen (AID 1124).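 Note: lysate comes from COS7 cells expressing LAP1 and is applied at 0.3 µg/mL; score merges spot fluorescence near 667 nm with signal-to-noise over triplicate slides.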 Particulars: probe aLAP1, fluorescence, higher = more signal.
In another assay the test system is Sam68 (KHDRBS1). Put plainly: compounds binding KHDRBS1 protein – biochemical, small-molecule microarray, 635 nm fluorescence, primary screen (AID 1125).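 Note: score merges 667 nm channel intensity with signal to noise over triplicate slides.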 Conditions: higher = more signal.
The subject of assay [7] is Chordin-like protein 2 (CHRDL2). Nature of the assay: compounds binding chordin-like 2 – biochemical, small-molecule microarray, 635 nm fluorescence, primary screen (AID 1126).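 Note: printed compound slides probed with Chrdl2 protein at 4 µg/mL for 1 h at 4 C; score merges 667 nm emission intensity with signal to noise over three replicate slides.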 Conditions: fluorescence 635 nm, higher = more signal.
Assay [8] concerns the target Concanavalin-A (Canavalia ensiformis) (UniProt P02866). Put plainly: compounds binding concanavalin A lectin – biochemical, small-molecule microarray, Alexa647 label, 635 nm, artefact control for SMM control protein annotation, primary screen (AID 1127).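 Note: z combines 667 nm emission intensity with signal-to-noise across three replicate slides.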 Conditions: ConA-A647 binding fluorescence, higher = more signal.
Assay [9] can be described thus: compounds binding Alexa647 anti-His antibody – biochemical, small-molecule microarray, 635 nm fluorescence, artefact control for SMM control protein annotation, primary screen (AID 1128).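 Note: score merges feature fluorescence with signal-to-noise for each printed compound spot.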 Particulars: higher = more signal.
Assay [10] relates to Human papillomavirus type 1a E7 protein (residues 1-88). Put plainly: HPV1a E7 small-molecule binders, primary screen, biochemical, small-molecule microarray, residues 1-88, 635 nm (AID 1129). Particulars: small-molecule microarray binding, fluorescence 635 nm; higher = more signal.
Assay [11] concerns the target Focal adhesion kinase 1 (Homo sapiens) (UniProt Q05397). Nature of the assay: PTK2 protein binding on printed compound slides – biochemical, small-molecule microarray, 635/667 nm fluorescence, BSA, DTT, primary screen (AID 1130).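 Note: composite of spot emission at 667 nm and signal to noise over triplicate slides.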 Particulars: 635 nm fluorescence, higher = more signal.
Assay [12] has as its system Fibrinogen (Alexa647-labelled). Put plainly: Alexa647-fibrinogen binding to printed small molecules – biochemical, small-molecule microarray, 635/667 nm fluorescence, artefact control for SMM control-protein annotation, profiling panel (AID 1131).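 Note: z-score merges 667 nm fluorescence with per-spot signal-to-noise over triplicate slides.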 Conditions: fibrinogen-A647 binding fluorescence, higher = more signal.
The target of assay [13] is Follistatin (Homo sapiens) (UniProt P19883). Nature of the assay: FST protein binding to printed compounds – biochemical, small-molecule microarray, 635/667 nm fluorescence, primary screen (AID 1132). Particulars: 635 nm fluorescence, higher = more signal.
Follistatin (Homo sapiens), sequence (P19883 whole entry, looked up): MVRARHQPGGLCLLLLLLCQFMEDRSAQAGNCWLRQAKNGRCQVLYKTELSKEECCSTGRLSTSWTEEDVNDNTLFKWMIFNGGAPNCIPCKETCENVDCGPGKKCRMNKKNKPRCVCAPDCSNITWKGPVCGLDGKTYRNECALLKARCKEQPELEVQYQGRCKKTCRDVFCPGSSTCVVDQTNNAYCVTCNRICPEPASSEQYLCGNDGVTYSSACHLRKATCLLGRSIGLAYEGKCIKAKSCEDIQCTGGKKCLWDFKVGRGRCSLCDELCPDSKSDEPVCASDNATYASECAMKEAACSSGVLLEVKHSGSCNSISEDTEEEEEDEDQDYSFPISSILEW
Assay [14] deals with Fibroblast growth factor 2 (Homo sapiens) (UniProt P09038). Nature of the assay: basic fibroblast growth factor binding to printed compounds – biochemical, small-molecule microarray, 635/667 nm fluorescence, primary screen (AID 1133). Conditions: FGF2, fluorescence 635/667, higher = more signal.
Fibroblast growth factor 2 (Homo sapiens), sequence (P09038 whole entry, looked up): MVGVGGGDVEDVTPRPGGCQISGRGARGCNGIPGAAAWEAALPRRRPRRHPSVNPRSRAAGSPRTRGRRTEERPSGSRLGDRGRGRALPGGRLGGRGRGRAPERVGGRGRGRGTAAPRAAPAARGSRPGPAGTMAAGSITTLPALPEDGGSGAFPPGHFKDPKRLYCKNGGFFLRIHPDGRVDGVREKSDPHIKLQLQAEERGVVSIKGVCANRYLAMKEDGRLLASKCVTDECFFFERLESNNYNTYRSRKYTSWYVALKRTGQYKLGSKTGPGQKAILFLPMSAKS
The nature of assay [15]: JC-1 mitochondrial potential readout, lung cancer cells – cell-based, A549, JC-1 fluorescence, basal, 24 h, 100 nL, profiling panel (AID 1138).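 Note: A549 lung adenocarcinoma cells under basal conditions with no added stimulus; test concentration not given here.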 Conditions: higher = more signal.
In the next assay the test system is Lefty1. Nature of the assay: Lefty1 protein binding to printed compounds – biochemical, small-molecule microarray, 635/667 nm fluorescence, primary screen (AID 1139). Conditions: fluorescence 635/667, higher = more signal.
Assay [16] concerns wheat germ agglutinin (Triticum aestivum), Alexa647-labelled. Put plainly: Alexa647-WGA lectin binding to printed small molecules – biochemical, small-molecule microarray, 635/667 nm fluorescence, artefact control for SMM control-protein annotation, profiling panel (AID 1140).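 Note: score merges 667 nm feature emission with signal to noise over triplicate slides.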 Particulars: WGA-A647 binding, 635 nm fluorescence, higher = more signal.
The target of assay [17] is Luciferin 4-monooxygenase (Photinus pyralis) (UniProt P08659). Put plainly: inhibition of purified Photinus pyralis luciferase – biochemical, luminescence, purified enzyme, 2006 set, primary screen (AID 1141).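 Note: cell-free assay with purified firefly luciferase at 100 ng per well in PBS; test concentration not given here.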 Conditions: purified firefly luciferase, SteadyGlo luminescence, 30 min; higher = more signal, called active from +8 up or from −8 down.
Luciferin 4-monooxygenase (Photinus pyralis), sequence (P08659 whole entry, looked up): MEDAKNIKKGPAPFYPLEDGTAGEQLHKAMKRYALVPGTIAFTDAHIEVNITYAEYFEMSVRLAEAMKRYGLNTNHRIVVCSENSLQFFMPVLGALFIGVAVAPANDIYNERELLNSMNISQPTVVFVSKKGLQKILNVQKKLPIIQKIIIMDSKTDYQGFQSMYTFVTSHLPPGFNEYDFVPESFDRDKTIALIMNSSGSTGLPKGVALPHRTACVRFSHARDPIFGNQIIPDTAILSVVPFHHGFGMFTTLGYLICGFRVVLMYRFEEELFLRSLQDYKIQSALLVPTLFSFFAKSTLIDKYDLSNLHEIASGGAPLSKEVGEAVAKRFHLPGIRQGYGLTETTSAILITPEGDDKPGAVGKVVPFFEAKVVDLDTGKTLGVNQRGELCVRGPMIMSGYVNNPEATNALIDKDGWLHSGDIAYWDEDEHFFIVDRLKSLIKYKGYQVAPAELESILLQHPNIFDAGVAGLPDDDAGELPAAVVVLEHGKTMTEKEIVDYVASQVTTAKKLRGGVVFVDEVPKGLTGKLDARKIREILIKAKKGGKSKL

Experimental findings from PubChem BioAssay are described below.

SMILES strings stand for the structures. Activity calls are given as the source filed them.

Focal adhesion kinase 1 (Homo sapiens), sequence (Q05397 whole entry, looked up): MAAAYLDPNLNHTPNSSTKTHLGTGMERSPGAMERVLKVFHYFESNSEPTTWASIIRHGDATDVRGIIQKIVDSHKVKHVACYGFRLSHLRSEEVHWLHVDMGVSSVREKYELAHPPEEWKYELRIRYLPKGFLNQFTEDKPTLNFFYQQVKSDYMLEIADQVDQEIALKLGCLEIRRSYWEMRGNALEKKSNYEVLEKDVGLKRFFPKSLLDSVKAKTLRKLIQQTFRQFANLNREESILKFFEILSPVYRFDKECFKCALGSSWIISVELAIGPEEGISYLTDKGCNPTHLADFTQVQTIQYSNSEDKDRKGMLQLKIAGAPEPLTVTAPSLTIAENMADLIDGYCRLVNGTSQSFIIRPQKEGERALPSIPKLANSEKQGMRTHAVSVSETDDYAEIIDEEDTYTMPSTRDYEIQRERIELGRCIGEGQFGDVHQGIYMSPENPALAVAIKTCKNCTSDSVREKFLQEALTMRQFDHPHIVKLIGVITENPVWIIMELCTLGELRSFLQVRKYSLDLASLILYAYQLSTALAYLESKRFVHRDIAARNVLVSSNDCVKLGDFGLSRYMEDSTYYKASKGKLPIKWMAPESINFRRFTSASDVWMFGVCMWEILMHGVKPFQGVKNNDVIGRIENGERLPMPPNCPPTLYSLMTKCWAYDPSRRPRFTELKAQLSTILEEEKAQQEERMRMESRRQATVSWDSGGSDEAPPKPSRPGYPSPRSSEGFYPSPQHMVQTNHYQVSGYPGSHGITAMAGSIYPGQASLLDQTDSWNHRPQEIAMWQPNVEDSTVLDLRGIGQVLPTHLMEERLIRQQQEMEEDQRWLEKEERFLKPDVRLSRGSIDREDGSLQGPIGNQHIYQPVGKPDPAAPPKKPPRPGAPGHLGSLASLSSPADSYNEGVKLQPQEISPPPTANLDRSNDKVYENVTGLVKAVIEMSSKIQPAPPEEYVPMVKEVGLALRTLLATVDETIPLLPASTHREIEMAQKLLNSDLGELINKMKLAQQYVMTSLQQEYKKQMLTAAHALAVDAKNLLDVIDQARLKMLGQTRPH
Concanavalin-A (Canavalia ensiformis), sequence (P02866 whole entry, looked up): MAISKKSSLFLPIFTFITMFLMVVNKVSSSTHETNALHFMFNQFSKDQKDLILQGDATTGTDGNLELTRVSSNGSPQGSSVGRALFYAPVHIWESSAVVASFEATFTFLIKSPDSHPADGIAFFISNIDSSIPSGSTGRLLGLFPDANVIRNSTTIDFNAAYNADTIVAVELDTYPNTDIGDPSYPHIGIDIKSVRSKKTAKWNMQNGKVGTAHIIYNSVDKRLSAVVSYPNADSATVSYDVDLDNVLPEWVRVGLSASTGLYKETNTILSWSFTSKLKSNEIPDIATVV
Albumin (Bos taurus), sequence (P02769 whole entry, looked up): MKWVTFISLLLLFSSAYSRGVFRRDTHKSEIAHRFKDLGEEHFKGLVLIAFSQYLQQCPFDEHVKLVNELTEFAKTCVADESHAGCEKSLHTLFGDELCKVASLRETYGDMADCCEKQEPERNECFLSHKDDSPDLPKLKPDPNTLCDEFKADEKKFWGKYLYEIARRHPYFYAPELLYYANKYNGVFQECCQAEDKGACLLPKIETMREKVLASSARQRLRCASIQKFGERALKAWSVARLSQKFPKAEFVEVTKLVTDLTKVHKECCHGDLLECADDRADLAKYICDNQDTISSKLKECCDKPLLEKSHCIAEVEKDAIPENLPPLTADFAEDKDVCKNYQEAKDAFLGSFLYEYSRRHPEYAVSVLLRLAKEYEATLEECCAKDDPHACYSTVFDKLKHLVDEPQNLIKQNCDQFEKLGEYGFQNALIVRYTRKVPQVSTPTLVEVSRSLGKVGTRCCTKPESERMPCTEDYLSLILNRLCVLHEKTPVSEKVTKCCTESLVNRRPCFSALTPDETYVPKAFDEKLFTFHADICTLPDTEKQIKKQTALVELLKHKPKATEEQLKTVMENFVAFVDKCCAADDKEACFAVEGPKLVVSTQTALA

Turning to `CCCC[C@@H]1C[C@H]1[C@@H](NC(=O)c1ccco1)c1ccccc1`, the composite z-score was 0.277 with Albumin (Bos taurus); -0.25 in assay [2]; -0.193 in [3]; -0.504 in [4]; -0.185 in assay [5]; -0.697 in [6]. Besides, the composite z-score is -0.555 in the assay with Sam68 (KHDRBS1); -1.41 in assay [7]; -0.945 in [8]; -0.172 in [9]; -1 in [10]; -0.107 in assay [11]. For the same compound, the composite z-score in assay [12] is -1.82; in [13] it was -1.64; in assay [14], -2.17; with Lefty1 it was -1.06; in assay [16], -0.0439. The composite Z-score in assay [1] is -0.264 (inactive). The z-score in assay [15] is 0.542; in assay [17], 0.771 (inactive).
Turning to `Cc1ccc(S[C@]2(C(=O)NCCN3CCOCC3)CC(=O)N(C3CCCCC3)[C@@H]2c2ccc(CO)cc2)cc1`, the composite z-score in the assay with Albumin (Bos taurus) is 0.869; in assay [2], 0.0525; in [3], -0.0621; in assay [4] it was 0.617; in assay [5], 1.83; in [6], 0.437. In addition, the composite z-score in the assay with Sam68 (KHDRBS1) is 1.16; in [7], -0.179; in assay [8], 1.07; in assay [9] it was 1.81; in [10], 1.21; in [11], 1.02. In addition, the composite z-score in assay [12] is 0.611; in assay [13], 0.102; in [14], -0.262; with Lefty1 it was -0.299; in assay [16] it was 0.211. In addition, the composite Z-score in assay [1] was 0.562 (inactive). Also, the z-score in [15] was 1.63; in [17] it was -0.125 (inactive).
`C=C[C@@H](C)[C@@H](OC(=O)Nc1ccc(OC)cc1)c1ccc(O)c2ccccc12`: the composite z-score was 0.199 in the assay with Albumin (Bos taurus); -0.155 in assay [2]; -0.183 in assay [3]; 0.283 in assay [4]; 0.516 in assay [5]; -0.0028 in assay [6]. The composite z-score in the assay with Sam68 (KHDRBS1) was 0.349; in assay [7] it was 0.897; in assay [8] it was 0.323; in [9] it was 0.305; in assay [10], 0.52; in [11], -0.209. Moreover, the composite z-score in [12] came out at 0.521; in [13], 1.16; in assay [14], 1.22; in the assay on Lefty1, 0.676; in assay [16] it was 0.449. Besides, the composite Z-score in assay [1] is 0.725 (inactive). Further, the z-score in assay [15] was -1.38; in assay [17] it was -5.76 (inactive).
Take `[N-]=[N+]=Nc1ccccc1[C@H]1OC(c2ccc(OCCCO)cc2)=N[C@@]1(CCS(=O)(=O)c1ccccc1)C(=O)N1CCOCC1`: the composite z-score is 1.08 with Albumin (Bos taurus); 0.586 in assay [2]; 0.358 in [3]; 0.522 in assay [4]; 2.65 in assay [5]; 0.603 in assay [6]. Further, the composite z-score is 1.3 in the assay on Sam68 (KHDRBS1); -0.409 in assay [7]; 1.22 in [8]; 2.83 in assay [9]; 1.26 in assay [10]; 1.32 in assay [11]. The composite z-score was found to be 1 in [12]; 1.3 in [13]; 1.73 in assay [14]; 0.225 with Lefty1; 1.47 in [16]. Besides, the composite Z-score in assay [1] is 1.23 (inactive). Besides, the z-score in assay [15] is -0.218; in assay [17], -15 (active).
For `NC(=O)[C@@]1(CCS(=O)(=O)c2ccccc2)N=C(c2ccc(OCCCO)cc2)O[C@H]1c1ccccc1`, the composite z-score with Albumin (Bos taurus) was 0.737; in assay [2], 0.0793; in assay [3], -0.0531; in [4] it was 0.801; in assay [5], 2.86; in [6] it was 0.821. Also, the composite z-score with Sam68 (KHDRBS1) is 1.2; in assay [7], -1.12; in [8], 1.14; in assay [9], 2.14; in assay [10] it was 1.27; in assay [11], 0.533. Moreover, the composite z-score in assay [12] was 1.02; in assay [13] it was 0.78; in assay [14], -0.507; in the assay with Lefty1, -0.0434; in assay [16], 1.17. The composite Z-score in assay [1] was -0.0775 (inactive). In addition, the figures for the z-score in [15] and in assay [17] were -0.309 and 0.155 (inactive), respectively.
In the case of `CCCNC(=O)[C@@]1(C)c2ccccc2C(=O)N(C(C)C)[C@H]1c1ccc(CO)cc1`, the composite z-score was -0.598 in the assay with Albumin (Bos taurus); -0.136 in [2]; -0.102 in assay [3]; 0.673 in [4]; 1.63 in [5]; 0.65 in [6]. Moreover, the composite z-score in the assay with Sam68 (KHDRBS1) was -0.347; in [7] it was -0.95; in assay [8], -1.15; in [9], -0.853; in assay [10], -0.54; in assay [11], 0.198. Also, the composite z-score is -0.879 in [12]; -0.127 in assay [13]; -0.343 in assay [14]; -1.38 in the assay on Lefty1; -0.867 in [16]. For the same compound, the composite Z-score in [1] is -0.305 (inactive). For the same compound, the z-score is -0.809 in [15] and 0.33 (inactive) in assay [17].
